Test results published in PubChem BioAssay (NCI).
Compounds without any hit were thinned out: in the full panel of roughly 79,000, 15% have a hit. Rule as the data show it: active = growth inhibition above about 70%; inactive = the rest.

Columns and labels:
[1] = NCI Yeast Anticancer Drug Screen. Data for the rad52 strain (AID 147);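 also: 0% = growth of vehicle-treated control cultures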; settings: S. cerevisiae rad52 mutant growth inhibition, hits give high values
In short: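 Measured: yeast growth inhibition. System: strain with a defined DNA damage repair alteration. Reference: vehicle-treated control cultures.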

[2] = NCI Yeast Anticancer Drug Screen. Data for the wt1 strain (AID 149);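 also: 0% = growth of vehicle-treated wt1 cultures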; settings: S. cerevisiae wt1 strain (SPY 50644) growth inhibition, hits give high values
In short: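 Compounds are added to wt1 yeast cultures. Growth is then measured. Inhibition is expressed relative to vehicle-treated controls.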

[3] = NCI Yeast Anticancer Drug Screen. Data for the rad50EPP+ strain (AID 151);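 also: 0% = growth of vehicle-treated control cultures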; settings: S. cerevisiae rad50 mutant strain, hits give high values
In short: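 One strain with a rad50 alteration (rad50EPP+) was compound-treated, its growth then compared to that of vehicle controls.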

[4] = NCI Yeast Anticancer Drug Screen. Data for the mgt1 strain (AID 153); settings: S. cerevisiae mgt1 mutant growth inhibition, hits give high values
In short: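 After exposure of the mgt1 yeast mutant to compound, growth was measured and reported as inhibition compared with vehicle controls.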

[5] = NCI Yeast Anticancer Drug Screen. Data for the rad50 strain (AID 155);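 also: 0% = growth of vehicle-only cultures of the same strain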; settings: S. cerevisiae rad50 strain growth inhibition, hits give high values
In short: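 Inhibition values express reduced yeast growth in compound-treated cultures relative to vehicle-treated controls.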

[6] = NCI Yeast Anticancer Drug Screen. Data for the mec2-1 strain (AID 157); settings: S. cerevisiae mec2-1 strain, hits give high values
In short: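 Test agents were screened against the mec2-1 yeast strain, with defined DNA repair or cell cycle alteration. Growth was scored as inhibition against vehicle-only controls.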

[7] = NCI Yeast Anticancer Drug Screen. Data for the rad14 strain (AID 159);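 also: 0% = growth of vehicle-treated control cultures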; settings: S. cerevisiae rad14 strain growth inhibition, hits give high values
In short: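 A mutant yeast strain defective in DNA damage repair is treated with compound; inhibition of its growth is scored against untreated, vehicle-exposed cultures.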

[8] = NCI Yeast Anticancer Drug Screen. Data for the sgs1 mgt1 strain (AID 161);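 also: 0% = growth of cultures given vehicle only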; settings: S. cerevisiae sgs1 mgt1 strain, hits give high values
In short: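 Test agents were incubated with a DNA-repair-mutant yeast strain. Growth was then read and compared against vehicle-treated controls.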

[9] = NCI Yeast Anticancer Drug Screen. Data for the CLN2oe strain (AID 163);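 also: 0% = growth of vehicle-only control cultures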; settings: S. cerevisiae CLN2oe strain, hits give high values
In short: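 Here, growth inhibition in a cell-cycle-altered yeast strain after compound exposure was quantified against vehicle control growth.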

[10] = NCI Yeast Anticancer Drug Screen. Data for the cln2 rad14 strain (AID 165);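 also: 0% = growth equal to vehicle treated cultures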; settings: S. cerevisiae cln2 rad14 strain, hits give high values
In short: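 Growth of compound-exposed yeast (cln2 rad14 genotype) measured and expressed as inhibition relative to vehicle.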

[11] = NCI Yeast Anticancer Drug Screen. Data for the bub3 strain (AID 167); settings: S. cerevisiae bub3 mutant strain, hits give high values
In short: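 Steps: expose the mutant yeast strain to compound; grow alongside vehicle-treated cultures; measure growth; express inhibition against the vehicle cultures.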

[12] = at 5.0 µM (retest, dose inferred, filed as 0.5)
[13] = at 50.0 µM (retest, dose inferred, filed as 5.0)

Measured: growth inhibition

CCCC/C([O-])=C1/C(=O)N(c2ccccc2)N=C1C.CCCC/C([O-])=C1/C(=O)N(c2ccccc2)N=C1C.[Cu+2]
inactive: [1]; at 1.2 µM 1% | [1]; at 3.7 µM 2% | [1]; at 11.0 µM 2% | [1]; at 33.0 µM 1% | [1]; at 100.0 µM -2% | [2]; at 1.2 µM 0% | [2]; at 3.7 µM -1% | [2]; at 11.0 µM -2% | [2]; at 33.0 µM -2% | [2]; at 100.0 µM -3% | [3]; at 1.2 µM -1% | [3]; at 3.7 µM 0% | [3]; at 11.0 µM -1% | [3]; at 33.0 µM -2% | [3]; at 100.0 µM 0% | [4]; at 1.2 µM -2% | [4]; at 3.7 µM -1% | [4]; at 11.0 µM 0% | [4]; at 33.0 µM 0% | [4]; at 100.0 µM -5% | [5]; at 1.2 µM 1% | [5]; at 3.7 µM 2% | [5]; [12] 28% | [5]; at 11.0 µM 2% | [5]; at 33.0 µM 1% | [5]; [13] 48% | [5]; at 50.0 µM -7.7% | [5]; at 100.0 µM 0% | [6]; at 1.2 µM -3% | [6]; at 3.7 µM -3% | [6]; [12] 10% | [6]; at 11.0 µM -6% | [6]; at 33.0 µM 1% | [6]; [13] 29% | [6]; at 50.0 µM -6.8% | [6]; at 100.0 µM -6% | [7]; at 1.2 µM 0% | [7]; at 3.7 µM 0% | [7]; at 11.0 µM -1% | [7]; at 33.0 µM -2% | [7]; at 100.0 µM -2% | [8]; [12] -2% | [8]; [13] 42% | [8]; at 50.0 µM -13.3% | [9]; at 1.2 µM -4% | [9]; at 3.7 µM -2% | [9]; at 11.0 µM 7% | [9]; at 33.0 µM 0% | [9]; at 100.0 µM 3% | [10]; [12] 27% | [10]; [13] 44% | [10]; at 50.0 µM 32.3% | [11]; at 1.2 µM -1% | [11]; at 3.7 µM -1% | [11]; [12] 26% | [11]; at 11.0 µM -4% | [11]; at 33.0 µM -2% | [11]; [13] 48% | [11]; at 50.0 µM -1% | [11]; at 100.0 µM -5%
